From PubChem BioAssay (Tox21)
Where “and” joins values, the source holds several entries; their conditions need not be identical. Equal entries are not always repeated. Results filed as inconclusive are left out. A call without a number means that no potency is given here. Calls of active or inactive are those of the source. The call rests on the fitted dose curve; in most records, active means well fitted inhibition curve with a large enough effect in the signal ratio in the repeat runs (not every such curve was filed as active); inconclusive means weak or mixed curves; inactive means flat fitted curve, though single readings scatter; the % refers to the signal ratio.

These compounds were tested against Progesterone receptor (Homo sapiens) (UniProt P06401) (assay: qHTS assay to identify small molecule antagonists of the progesterone receptor (PR) signaling pathway (AID 1346795)). Settings: PR-UAS-bla HEK293T, beta-lactamase FRET ratio, 16 h; series mostly up to 92.4 µM; activity change, negative = inhibition: at the top concentration.
Excerpt: National Center for Advancing Translational Sciences [NCATS]
NIH Chemical Genomics Center [NCGC]
U.S. Environmental Protection Agency [EPA]
National Institutes of Environmental Health Sciences [NIEHS]
National Toxicology Program [NTP]
U.S. Food and Drug Administration [FDA]
Progesterone receptor (PR), a nuclear hormone receptor, plays an important role in development, metabolic homeostasis and reproduction. […] Endocrine disrupting chemicals (EDCs) and their interactions with steroid hormone receptors like PR causes disruption of normal endocrine function. To identify the compounds that inhibit PR signaling, a PR-UAS-bla GripTite cell line i.e. PR-UAS-bla HEK293T (Invitrogen, Carlsbad, CA, USA) containing a beta-lactamase reporter gene under the control of an Upstream Activator Sequence (UAS) was used to screen Tox21 10K compound library.
Tox21 Assay Protocol Summary:
PR-UAS-bla HEK293T cells were dispensed at 3,000 cells/4 uL of assay medium containing 2% charcoal stripped FBS per well into black wall/clear-bottom 1536-well plates using a Multidrop Combi (ThermoFisher Scientific, Waltham, MA) dispenser. After the assay plates were incubated at a 37C and 5% CO2 for 6 hr, 23 nL of compounds dissolved in DMSO, positive controls or DMSO only was transferred to the assay plate by a Pintool station (Kalypsys, San Diego, CA), followed by addition of 1 uL (1nM as final concentration) of Promegestone (R5020) in assay medium using a BioRAPTR FRD (Flying Reagent Dispenser, Aurora Discovery, San Diego, CA). The plates were incubated at 37C and 5% CO2 for 16 hr. Then 1 uL of LiveBLAzer B/G FRET substrate was added using a FRD. After the plates were incubated at room temperature for 2 hours, fluorescence intensity was measured by an Envision plate reader (PerkinElmer, Shelton, CT).
Potency means the concentration at half of the fitted maximal effect.

Chain of Progesterone receptor (Homo sapiens) (P06401 whole entry, looked up): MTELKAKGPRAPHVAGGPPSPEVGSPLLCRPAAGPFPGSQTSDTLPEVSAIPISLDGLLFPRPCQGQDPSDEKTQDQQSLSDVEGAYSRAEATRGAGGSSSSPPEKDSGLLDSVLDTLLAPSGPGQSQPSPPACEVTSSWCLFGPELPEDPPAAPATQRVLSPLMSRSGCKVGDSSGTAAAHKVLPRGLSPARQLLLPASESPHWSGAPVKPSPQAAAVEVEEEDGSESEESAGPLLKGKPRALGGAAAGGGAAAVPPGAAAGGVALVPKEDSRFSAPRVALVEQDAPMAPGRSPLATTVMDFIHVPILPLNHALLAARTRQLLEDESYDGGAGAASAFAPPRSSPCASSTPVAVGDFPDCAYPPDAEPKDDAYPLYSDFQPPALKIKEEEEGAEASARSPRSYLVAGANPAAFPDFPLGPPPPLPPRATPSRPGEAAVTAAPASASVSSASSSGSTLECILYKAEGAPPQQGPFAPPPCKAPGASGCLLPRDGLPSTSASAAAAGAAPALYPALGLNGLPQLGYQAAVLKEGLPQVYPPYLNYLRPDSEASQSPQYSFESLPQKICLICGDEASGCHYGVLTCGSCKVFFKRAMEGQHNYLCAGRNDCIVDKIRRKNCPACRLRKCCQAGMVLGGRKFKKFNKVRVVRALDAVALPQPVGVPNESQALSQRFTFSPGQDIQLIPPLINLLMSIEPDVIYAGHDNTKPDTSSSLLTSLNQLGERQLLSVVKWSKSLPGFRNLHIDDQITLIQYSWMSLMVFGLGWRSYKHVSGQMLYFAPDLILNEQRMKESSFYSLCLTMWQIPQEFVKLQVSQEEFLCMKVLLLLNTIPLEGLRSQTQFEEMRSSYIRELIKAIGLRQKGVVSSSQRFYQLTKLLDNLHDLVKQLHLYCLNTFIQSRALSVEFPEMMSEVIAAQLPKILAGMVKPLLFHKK

Compound	Potency	activity change, negative = inhibition
NNC(N)=S	11.3 µM (active) and 21.7 µM (active)	–
CCOC(=O)C(C)OC(=O)c1cc(Oc2ccc(C(F)(F)F)cc2Cl)ccc1[N+](=O)[O-] (stereo not given)	30.5 µM (active)	–
CC(C)NC(C)C	inactive	–
CN(C)C(=O)Nc1ccc(Cl)cc1	inactive	–
N#CCCCl	inactive	–
CCOP(=S)(OCC)O/N=C(\C#N)c1ccccc1	13.3 µM (active)	–
OCC(O)CO	inactive	–
N#CC(Br)Br	–	8.96% (inactive)
CCOc1cc(Oc2ccc(C(F)(F)F)cc2Cl)ccc1[N+](=O)[O-]	15.5 µM (active) and 13.7 µM (active)	–
Oc1cc(Cl)ccc1Oc1ccc(Cl)cc1Cl	13.3 µM (active)	–
CC(C)Oc1cc(-n2nc(C(C)(C)C)oc2=O)c(Cl)cc1Cl	24 µM (active) and 24.3 µM (active)	–
CCN(CC)N=O	inactive	–
Cc1cc(C)cc(C)c1	inactive	–
O=[N+]([O-])c1c(Cl)c(Cl)c(Cl)c(Cl)c1Cl	inactive	–
COc1ccc(C(CN(C)C)C2(O)CCCCC2)cc1 (stereo not given)	–	7.87% (inactive)
Nn1cnnc1	inactive	–
CCC(=O)O[C@H]1CC[C@H]2[C@@H]3CCC4=CC(=O)CC[C@]4(C)[C@H]3CC[C@]12C	0.486 µM (active)	–
NCc1cccnc1	inactive	–
O=S(=O)(Oc1ccc(Cl)cc1)c1ccc(Cl)cc1	17.5 µM (active) and 17.2 µM (active)	–
Cc1ccc(OP(=O)(Oc2ccc(C)cc2)Oc2ccc(C)cc2)cc1	15.4 µM (active)	–

Compound	Potency	activity change, negative = inhibition
CCC(C)c1cc([N+](=O)[O-])cc([N+](=O)[O-])c1O (stereo not given)	–	10.1% (inactive)
ClC1C(Cl)C(Cl)C(Cl)C(Cl)C1Cl (stereo not given)	inactive	–
O=C(O)C(F)(F)C(F)(F)C(F)(F)C(F)(F)C(F)(F)C(F)(F)C(F)(F)F	inactive	–
N#Cc1cc(Br)c(O)c(Br)c1	inactive	–
O=C1C=CC(=O)C=C1	inactive	–
Nc1ccncc1	inactive	–
O=C(O)CC[N+](=O)[O-]	–	-4.28% (inactive)
C=CCc1ccc2c(c1)OCO2	inactive	–
CCCCN(CCCC)N=O	inactive	–
COc1ccc(C=O)cc1	inactive	–
C=C(C)C(=O)OCC1CO1 (stereo not given)	–	7.51% (inactive)
Nc1ccc(-c2ccccc2)cc1	1.99 µM (active)	–
CCCCCCCCOC(=O)c1ccccc1C(=O)OCCCCCCCC	inactive	–
CCCCCCCCC(=O)NCc1ccc(O)c(OC)c1	48.6 µM (active)	–
CC(C)(c1cc(Cl)c(O)c(Cl)c1)c1cc(Cl)c(O)c(Cl)c1	7.7 µM (active)	–
CNC(=O)Oc1cccc2c1OC(C)(C)O2	inactive	–
COP(=O)(OC)OC	–	0.964% (inactive)
CC(C)C(=O)OCC(C)(C)C(OC(=O)C(C)C)C(C)C (stereo not given)	inactive	–
Oc1c(Cl)c(Cl)c(Cl)c(Cl)c1Cl	59.9 µM (active) and 48.6 µM (active)	–
CCC(C)(C)c1ccc(O)cc1	inactive	–
